# According to PubChem BioAssay (Tox21):
# Several values for one entry are separate records, joined by “and”; a condition that tells them apart may be missing. Equal entries are not always repeated. Results filed as inconclusive are left out. Entries that show only a call come without a potency. Activity calls are given as the source filed them. Unless noted, calls follow the shape of the dose curve; as a rule, active = well fitted cell-killing curve with a large enough effect in the repeat runs; inconclusive = weak or mixed curves, or effect the other way; inactive = flat fitted curve, though single readings scatter.
# Experiment: Nuclear factor erythroid 2-related factor 2/antioxidant responsive element (Nrf2/ARE) small molecule agonists: qHTS cell viability counter screen in human keratinocytes (AID 1919968); also: nearly all actives have a fitted effect of over 55% in size
# Settings: KeratinoSens HaCaT ARE cells viability, CellTiter-Fluor, 24 h; series mostly up to 92.4 µM
# In short: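 Cytotoxicity was multiplexed with the Nrf2/ARE luciferase assay in the same wells. Stably transfected HaCaT keratinocytes were treated with test compounds for 23 h at 37 C. Cell viability was then measured by CellTiter-Fluor fluorescence.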
# Potency is read from the fitted curve at half-maximal effect.
SMILES,Potency,"activity change, negative = cytotoxicity"
OCCOc1ccc(OCCO)cc1,inactive,–
N#CCC(=O)O,inactive,–
Nc1ncnc2c1ncn2[C@@H]1O[C@H](COP(=O)(O)O)[C@@H](O)[C@H]1O,inactive,–
CCc1ccc(C)nc1,inactive,–
CN(C)c1ccc(/C=C/c2ccc([N+](=O)[O-])cc2)cc1,–,0.836% [at 8.39 µM] (inactive)
C/C=C(\C)C(=O)OC/C=C(\C)CCC=C(C)C,inactive,–
CC(=O)/C=C/C1C(C)=CCC(C)C1(C)C (stereo not drawn),inactive,–
Cc1cccc(C)c1NC(=O)CC12CCCN1CCC2,inactive,–
CC(=O)N1CCN(c2ccc(O)cc2)CC1,inactive,–
C=C(C)C(=O)OCCCCCCOC(=O)C(=C)C,inactive,–
O=C1CCN(c2ccccc2)N1,inactive,–
Cl/C(=C\n1cncn1)c1ccc(Cl)cc1Cl,inactive,–
COc1cc(C(=O)N2CCCCCCC2)cc(OC)c1OC,inactive,–
COC(=O)N[C@H](C(=O)N[C@@H](Cc1ccccc1)[C@@H](O)CN(Cc1ccc(-c2ccccn2)cc1)NC(=O)[C@@H](NC(=O)OC)C(C)(C)C)C(C)(C)C,inactive,–
Clc1nc2ccccc2s1,inactive,–
COC(=O)Nc1nc2ccc(Sc3ccccc3)cc2[nH]1,inactive,–
CN1N=C(C(N)=O)CCC1=O,inactive,–
CCCCC(CC)CCC(CC(C)C)OS(=O)(=O)O (stereo not drawn),inactive,–
CSc1cnccn1,inactive,–
CCCCCCCOC(=O)c1ccccc1C(=O)OCCCCCCC,inactive,–

SMILES,Potency,"activity change, negative = cytotoxicity"
CC1CC(=O)CC(C)(C)C1 (stereo not drawn),inactive,–
O=[Si]=O,inactive,–
CCCCCCCC(OC)OC,inactive,–
NS(=O)(=O)c1cc2c(cc1Cl)NC(CC1CCCC1)NS2(=O)=O (stereo not drawn),inactive,–
N#CCc1cccc(C(F)(F)F)c1,inactive,–
CC(C)(c1cc(Br)c(O)c(Br)c1)c1cc(Br)c(O)c(Br)c1,43.1 µM (active) and 38.5 µM (active),–
Clc1ccccc1-c1nc(-c2ccncc2)no1,inactive,–
CC(=O)C(C)O (stereo not drawn),inactive,–
CO[Si](CCCNCCNCCN)(OC)OC,inactive,–
CC(=O)c1ccc2c(c1)CCCC2,inactive,–
Nc1c2ccccc2nc2ccccc12,inactive,–
NC(=O)c1cccc([N+](=O)[O-])c1,inactive,–
CCOc1cc(NC(C)=O)ccc1C(=O)OC,inactive,–
CCCC(O)C(O)CO (stereo not drawn),inactive,–
O=C(O)c1ccc(O)cc1O,inactive,–
C[Si](C)(C)Cl,inactive,–
COC(=O)c1c(Cl)c(Cl)c(C(=O)OC)c(Cl)c1Cl,inactive,–
Cc1ccc2n[nH]nc2c1,inactive,–
CCCOC(=O)C(C)O (stereo not drawn),inactive,–

# Experiment: Nuclear factor erythroid 2-related factor 2/antioxidant responsive element (Nrf2/ARE) small molecule agonists: luciferase reporter gene qHTS assay in human keratinocytes (AID 1919969; calls by dose curve; also: nearly all actives have a fitted effect of over 35% in size)
# Settings: KeratinoSens HaCaT ARE-luciferase, luminescence, 24 h; series mostly up to 92.4 µM
SMILES,Potency,"activity, positive = activation"
OCCOc1ccc(OCCO)cc1,inactive,–
N#CCC(=O)O,inactive,–
Nc1ncnc2c1ncn2[C@@H]1O[C@H](COP(=O)(O)O)[C@@H](O)[C@H]1O,inactive,–
CCc1ccc(C)nc1,inactive,–
CN(C)c1ccc(/C=C/c2ccc([N+](=O)[O-])cc2)cc1,–,12.5% [at 8.39 µM] (inactive)
C/C=C(\C)C(=O)OC/C=C(\C)CCC=C(C)C,inactive,–
CC(=O)/C=C/C1C(C)=CCC(C)C1(C)C (stereo not drawn),inactive,–
Cc1cccc(C)c1NC(=O)CC12CCCN1CCC2,inactive,–
CC(=O)N1CCN(c2ccc(O)cc2)CC1,inactive,–
C=C(C)C(=O)OCCCCCCOC(=O)C(=C)C,inactive,–
O=C1CCN(c2ccccc2)N1,inactive,–
Cl/C(=C\n1cncn1)c1ccc(Cl)cc1Cl,inactive,–
COc1cc(C(=O)N2CCCCCCC2)cc(OC)c1OC,inactive,–
COC(=O)N[C@H](C(=O)N[C@@H](Cc1ccccc1)[C@@H](O)CN(Cc1ccc(-c2ccccn2)cc1)NC(=O)[C@@H](NC(=O)OC)C(C)(C)C)C(C)(C)C,inactive,–
Clc1nc2ccccc2s1,inactive,–
COC(=O)Nc1nc2ccc(Sc3ccccc3)cc2[nH]1,30.6 µM (active) and 3.35 µM (active),–
CN1N=C(C(N)=O)CCC1=O,inactive,–
CCCCC(CC)CCC(CC(C)C)OS(=O)(=O)O (stereo not drawn),inactive,–
CSc1cnccn1,inactive,–
CCCCCCCOC(=O)c1ccccc1C(=O)OCCCCCCC,inactive,–

SMILES,Potency,"activity, positive = activation"
CC1CC(=O)CC(C)(C)C1 (stereo not drawn),inactive,–
O=[Si]=O,inactive,–
CCCCCCCC(OC)OC,inactive,–
NS(=O)(=O)c1cc2c(cc1Cl)NC(CC1CCCC1)NS2(=O)=O (stereo not drawn),inactive,–
N#CCc1cccc(C(F)(F)F)c1,68.6 µM (active),–
CC(C)(c1cc(Br)c(O)c(Br)c1)c1cc(Br)c(O)c(Br)c1,inactive,–
Clc1ccccc1-c1nc(-c2ccncc2)no1,2.11 µM (active),–
CC(=O)C(C)O (stereo not drawn),inactive,–
CO[Si](CCCNCCNCCN)(OC)OC,inactive,–
CC(=O)c1ccc2c(c1)CCCC2,inactive,–
Nc1c2ccccc2nc2ccccc12,6.03 µM (active) and 6.68 µM (active),–
NC(=O)c1cccc([N+](=O)[O-])c1,inactive,–
CCOc1cc(NC(C)=O)ccc1C(=O)OC,inactive,–
CCCC(O)C(O)CO (stereo not drawn),inactive,–
O=C(O)c1ccc(O)cc1O,inactive,–
C[Si](C)(C)Cl,inactive,–
COC(=O)c1c(Cl)c(Cl)c(C(=O)OC)c(Cl)c1Cl,30.6 µM (active),–
Cc1ccc2n[nH]nc2c1,inactive,–
CCCOC(=O)C(C)O (stereo not drawn),inactive,–
